Screens: PubChem BioAssay, National Center for Advancing Translational Sciences (NCATS)
This is a sample that favours compounds with a hit; in the whole collection about 1.6% have one here.
pAkt inh = inhibitors of Akt phosphorylation. activity change, % for hits at 50 µM. 360,000 tested, 0.32% active. Neuro2A IGF-stimulated pAkt S473 HTRF, 20 min; active compounds read low; in the data active = activity change below about -80%; inconclusive = mostly about -51% to -80%; note: % is set by controls: 0 for no effect and ±100 for the full control effect
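Neuro2A cells (4,500/well, DMEM with 0.5% FBS) were treated with compound at a single 50 µM final concentration, stimulated with 6 nM IGF for 20 min at 37 °C, and lysed. Phospho-Akt Ser473 was read by HTRF as 665/615 ratio ×10^4.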
gsp antag = gsp mutant antagonism; gsp-mutant cells, cAMP HTRF, 30 min; Potency, µM (titrated, usually from 76.9 µM), for inactives: top-dose activity change, negative = inhibition, usual class: inhibitors; 340,000 tested, 0.4% active; AID 624288; calls by dose curve; cell line not stated here;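 note: intracellular cAMP measured with PDE inhibitor Ro 20-1724 present during compound exposure; potency is the fitted concentration of half-maximal effect; % is set by controls: 0 for no effect and ±100 for the full control effect; nearly all actives have a fitted effect of over 65% in size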
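HTRF cAMP read-out (cAMP-d2 plus anti-cAMP antibody-K in lysis buffer, 30 min RT). Before lysis, cells are exposed to compounds with […] for 30 min at 37C in DPBS containing Ca/Mg, BSA and Tween 20.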
Glioma ERSR ind = inducers of ER stress response in human glioma cells; 420,000 tested, 0.02% active; AID 602332; Potency, µM, for inactives: at the highest dose activation, actives largely listed as activators; U87-MG GRP78 promoter luciferase reporter, 16 h; active = well fitted activation curve with a large enough effect; inconclusive = small, poorly fitted or top-dose-only effect; inactive = no such curve, though single readings can be large or run the other way; note: potency is the fitted concentration of half-maximal effect; series mostly up to about 76 µM; % of control where 0% means no effect; nearly all actives have a fitted effect of over 35% in size
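ERSR induction read as luciferase luminescence (Bright-Glo, 10 min at room temperature) in stably transfected human U87-MG glioma cells exposed to compounds for 16 h, using GRP78 as sensor.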
KCNH2 WT inh = KCNH2 (human, wildtype) channel inhibition; U2OS, BacMam KCNH2, thallium flux FluxOr; active compounds read low; activity change, % at 1.84 µM; 340,000 tested, 0.37% active;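 active = maximum activity change below -70%; inconclusive = maximum activity change between -70% and -50%; inactive = maximum activity change above -50%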; note: % is set by controls: 0 for no effect and ±100 for the full control effect
Target sequence (Q12809 whole entry, looked up): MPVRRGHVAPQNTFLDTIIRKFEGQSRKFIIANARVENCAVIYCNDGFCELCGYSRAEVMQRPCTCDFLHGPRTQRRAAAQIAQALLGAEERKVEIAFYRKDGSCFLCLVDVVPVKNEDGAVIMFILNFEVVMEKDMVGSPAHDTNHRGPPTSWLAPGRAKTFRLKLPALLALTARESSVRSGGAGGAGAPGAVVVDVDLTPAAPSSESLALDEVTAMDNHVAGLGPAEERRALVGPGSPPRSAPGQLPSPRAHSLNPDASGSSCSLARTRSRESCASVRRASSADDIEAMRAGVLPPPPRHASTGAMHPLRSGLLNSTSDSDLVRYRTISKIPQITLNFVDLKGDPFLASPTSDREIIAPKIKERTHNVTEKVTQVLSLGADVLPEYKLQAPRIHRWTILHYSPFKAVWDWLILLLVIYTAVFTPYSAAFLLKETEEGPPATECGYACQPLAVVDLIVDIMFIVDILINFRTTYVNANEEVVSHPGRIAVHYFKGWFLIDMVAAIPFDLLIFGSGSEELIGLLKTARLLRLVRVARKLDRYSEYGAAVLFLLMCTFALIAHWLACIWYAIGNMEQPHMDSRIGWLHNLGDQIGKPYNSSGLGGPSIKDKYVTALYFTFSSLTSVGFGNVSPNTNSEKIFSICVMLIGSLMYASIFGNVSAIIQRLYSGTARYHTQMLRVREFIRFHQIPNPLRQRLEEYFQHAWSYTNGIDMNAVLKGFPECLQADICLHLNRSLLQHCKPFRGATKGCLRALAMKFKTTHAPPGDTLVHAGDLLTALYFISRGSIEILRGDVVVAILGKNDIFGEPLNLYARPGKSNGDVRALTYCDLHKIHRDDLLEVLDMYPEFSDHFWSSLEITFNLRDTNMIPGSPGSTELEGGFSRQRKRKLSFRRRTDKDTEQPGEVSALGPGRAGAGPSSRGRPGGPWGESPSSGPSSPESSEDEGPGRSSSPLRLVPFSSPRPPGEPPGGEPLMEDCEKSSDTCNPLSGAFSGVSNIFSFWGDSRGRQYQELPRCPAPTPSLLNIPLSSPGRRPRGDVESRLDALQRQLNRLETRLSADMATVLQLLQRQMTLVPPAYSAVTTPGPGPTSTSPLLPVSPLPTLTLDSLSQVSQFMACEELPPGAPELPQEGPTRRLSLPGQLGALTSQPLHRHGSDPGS
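U2OS cells transduced with wild-type KCNH2 virus are loaded with FluxOr dye for 45 min, and thallium flux is measured in kinetic reads before and after stimulation buffer. Rate constants are normalized to DMSO controls.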
gsp ag = agonists of gsp mutant (McCune-Albright syndrome); AID 624287; gsp mutant cells, cAMP HTRF, 30 min; 340,000 tested, 0.13% active; Potency, µM (doses to about 76.9 µM), for inactives: top-dose activation (cAMP increase), most hits filed as activators; active = well fitted activation curve with a large enough effect; inconclusive = small, poorly fitted or top-dose-only effect, or another doubt; inactive = no such curve, though single readings can be large or run the other way; cell line not stated here;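 note: phosphodiesterase inhibitor Ro 20-1724 added with compounds to block cAMP breakdown; potency is the fitted concentration of half-maximal effect; nearly all actives have a fitted effect of over 60% in size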
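Cells in DMEM/10% FBS with G418 were pretreated with compounds in DMSO plus […] (300 uM stock) for 30 min at 37C. cAMP was measured by HTRF (cAMP-d2 plus anti-cAMP antibody-K) after 30 min at room temperature.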
KCNH2 3.1 inh = inhibitors of human KCNH2 3.1 potassium channel isoform. U2OS KCNH2 3.1, thallium flux FluxOr; active compounds read low. 340,000 tested, 0.95% active. AID 720553. activity change, % (tested at about 1.8 µM);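 active = maximum activity change below -70%; inconclusive = maximum activity change from -70% to -50%; inactive = maximum activity change above -50%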;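 note: thallium influx rate constant from kinetic fluorescence after stimulation buffer; % is set by controls: 0 for no effect and ±100 for the full control effect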
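Kinetic fluorescence (2 min after stimulation buffer) measures Tl+ influx through KCNH2 3.1 expressed by viral transduction in U2OS cells; the rate constant is normalized against DMSO controls serving as positive and negative references.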
* = called active by the depositor; i = inactive; ? = inconclusive; / = no result shown; [ ] = dose if it differs, or a comment.

SMILES	pAkt inh	gsp antag	Glioma ERSR ind	KCNH2 WT inh	gsp ag	KCNH2 3.1 inh
CCC1CN(CCNC(=O)c2cccnc2OC)Cc2cc(OC)ccc2O1 (stereo not given)	/	/	-3.9%	/	/	/
Cc1ccc2nc(C)c(C(=O)O)cc2c1	i	0.2%	-3.9%	-1.2	-3.5%	-3.3
O=C(CSc1nc2ccccc2[nH]1)NCCc1ccc(Cl)cc1	i	-15.6%	-1.2%	-120.6*	-2.4%	-29.7
OC(CNCCc1ccccc1)COc1ccc(OCC(O)CNCCc2ccccc2)cc1 (stereo not given)	i	2.6%	-8.8%	-2.7	5.1%	-13.3
CO/N=C(/C(=O)N[C@@H]1C(=O)N2C(C(=O)O)=C(C[n+]3ccc(N)n3CCO)CS[C@H]12)c1csc(N)n1	/	/	-3.8%	/	/	/
CC(CCc1ccc(O)cc1)NC(c1ccccc1)c1ccc(Cl)cc1 (stereo not given)	i	5.7%	2.6%	15.6	25.9%	-33.2
Cn1c(SCC(=O)Nc2nncs2)nnc1C1CC1	i	8.2%	-1.9%	12.2	?	-1.9
Cc1c(C)c2c(C)nn(-c3ccccc3)c2[nH]c1=O	-108.2%*	5.2%	-0.1%	-7.1	3.4%	4.7
Cc1onc(-c2ccccc2)c1C(=O)NCCN1Cc2ccccc2OC(c2ccsc2)C1 (stereo not given)	/	/	-4.5%	/	/	/
Cn1c(-[n+]2c(-c3ccccc3)cc(-c3ccccc3)cc2-c2ccccc2)nc2c([N+](=O)[O-])cccc21	i	-10.4%	-5.4%	-6.5	-5.8%[15.4 µM]	-19.0
CCOC(=O)N1CCN(Cc2ccc3c(c2)CN(C(=O)c2ccc(C#CC(C)(C)O)o2)CCO3)CC1	/	/	-2.5%	/	/	/
Cc1ccc(CN2C3CCCC2CC(NC(=O)c2ccc(F)cc2)C3)cc1 (stereo not given)	i	10.8%	-3.9%	?	-5.1%[15.4 µM]	-80.2*
CC(=O)c1cn(CC(=O)Nc2ccccc2C)c2ccccc12	-111.3%*	6.3%	-3.7%	2.2	5.2%	6.5
N#C/C(=C/c1ccc(Br)s1)C(=O)NCCc1c[nH]c2ccccc12	i	12.5%	-4.3%	-73.5*	?	-7.4
S=c1[nH]cc(Oc2ccc(Cl)cc2Cl)c(=S)[nH]1	i	-4.1%	-2.1%	-1.3	20µM*	1.4
O=c1[nH]c(=O)n(Cc2ccccc2)c2nc(-c3ccc(Oc4ccc(F)cc4)c([N+](=O)[O-])c3)n(CCO)c12	i	-8.9%	1.8%	-28.2	?	-86.4*
COCC(=O)Nc1c(C(=O)Nc2ccccc2OC)oc2ccccc12	i	2.0%	4.6%	4.4	6.6%	0.0
COc1cc(NS(=O)(=O)c2c(C)oc3c(F)c(F)c(F)c(F)c23)cc(OC)c1OC	i	-21.4%	-2.4%	-78.2*	31.1%	-9.2
COc1ccc(CCNC(=O)C(=O)NCC2OCCN2S(=O)(=O)c2cc(F)ccc2F)cc1 (stereo not given)	i	-8.0%	-5.4%	8.2	-13.9%	-143.0*
CC(=O)Nc1ccc(N(C(=O)CNC(=O)c2ccco2)C(C(=O)NCc2ccco2)c2ccccc2F)cc1 (stereo not given)	i	8.2%	-4.0%	1.6	-15.8%[15.4 µM]	-111.0*
COc1ccc(NC(C)=O)cc1S(=O)(=O)N1CCN(C/C=C/c2ccccc2)CC1	i	0.7%	-3.1%	12.4	-47.9%	-73.3*
CCN(CC(=O)NCc1ccc(Cl)cc1)C(=O)CSc1ccc(Br)cc1	i	39.8µM*	-3.5%	-6.1	19.5%	-31.2
COc1ccc(Cl)cc1-c1cc2c(c(OC)c1)OCCN(Cc1cccn1-c1nccs1)C2	/	/	-3.5%	/	/	/
CCO[C@H]1[C@H](NC(=O)c2cccnc2)c2ccccc2C12CCN(C(=O)c1ccoc1)CC2	/	/	-2.4%	/	/	/
COC(=O)/C(=C\C(=O)c1ccc([N+](=O)[O-])cc1)Nc1ccc(OC)cc1	i	-10.2%	-2.8%	-5.7	-5.2%[15.4 µM]	-77.2*
SMILES	pAkt inh	gsp antag	Glioma ERSR ind	KCNH2 WT inh	gsp ag	KCNH2 3.1 inh
O=c1cc(NC2CCCCCC2)[nH]c(=O)[nH]1	-112.0%*	-2.2%	-7.0%	-7.2	4.5%	1.2
O=C1c2ccccc2NC(c2ccc(OCc3ccccc3)c(OCc3ccccc3)c2)N1Cc1ccco1 (stereo not given)	/	/	0.2%	/	/	/
COC(=O)c1nn(-c2ccccc2)c(Sc2ccccc2)c1/C=N/O	-106.8%*	-0.1%	-0.3%	5.3	17.8%	-7.3
CC(C)C[C@H]1CN=C(Nc2ccccc2)N1CCCC1CCCCC1	i	0.1%	-6.3%	9.2	0.1%	-41.2
CCn1cc(-c2cc(C(F)(F)F)n3nc(C(=O)O)cc3n2)c(C)n1	-111.9%*	-5.9%	11.2%	3.2	0.2%	-0.8
O=C(Cn1nc(-c2ccc3c(c2)OCCO3)ccc1=O)Nc1ccc(-n2cnnn2)cc1	i	3.4%	1.5%	25.8	-31.2%	-6.9
CCc1ccc(OCCCC(=O)Nc2nnc(C3CCCO3)s2)cc1 (stereo not given)	i	-13.3%	-1.6%	-248.1*	2.5%[15.4 µM]	0.2
COc1ccc(CC(=O)NCc2nn(-c3ccccc3)nc2C)cc1OC	i	4.9%	-2.5%	-0.3	7.7%	-179.9*
CCN(CC)S(=O)(=O)c1cccc(NC(=O)CC2CCCC2)c1	i	-1.5%	-3.2%	18.0	-27.1%[15.4 µM]	21.5
Cc1oc(-c2ccc(Cl)cc2)nc1CN1CCC(C(=O)NCc2ccco2)CC1	i	0.9%	-0.8%	18.4	10.0%	-71.0*
CC(NC(=O)CCc1ccccc1)c1ccc2c(c1)OCO2 (stereo not given)	i	-1.6%	7.6%	-142.4*	15.7%	-1.8
CSc1nc(C(=O)NCc2nc(-c3cccc(NC(=O)c4ccc(C)s4)c3)oc2C)cs1	/	/	-5.9%	/	/	/
COc1cc(/C=N/NC(=O)C(=O)/C=C2\NC3(CCCC3)Cc3ccccc32)ccc1O	i	-26.5%	-3.1%	2.7	?	-26.0
O=C(C1CCC(CNS(=O)(=O)c2cccs2)CC1)N1CCN(c2ccc(F)cc2)CC1 (stereo not given)	i	35.5µM*	1.4%	30.1	22.3%	-30.4
O=C(Nc1ccc(Cl)cc1)c1cncs1	i	50.1µM*	1.3%	-5.1	6.5%[15.4 µM]	4.8
CC/C=C(/C(=O)N[C@@H]1C(=O)N2C(C(=O)OCOC(=O)C(C)(C)C)=C(COC(N)=O)CS[C@H]12)c1csc(N)n1	/	/	-1.7%	/	/	/
Cc1c(C(=O)N2CC[C@@H]3CCCC[C@H]3C2)sc2ncnc(NCCc3ccccn3)c12	/	/	-5.8%	/	/	/
Cc1ccc(C(C)CCN2CCOc3ccc(CN4CCOCC4)cc3C2)o1 (stereo not given)	/	/	-3.5%	/	/	/
CCOc1ccc(S(=O)(=O)N(C)CC(=O)N2CCCC2)cc1	i	3.5%	-2.7%	-8.9	-60.0%	-99.6*
